# Rows were chosen to be rich in hits. Some 11% of all compounds tested hit in one or more screens of this group.
# HEK293 tox – cytotoxic compounds in HEK 293 cells; HEK 293 viability, ATP luminescence (CellTiter-Glo), 48-72 h; Potency, µM (doses to about 115 µM), without a hit: at the top dose activity change, negative = cytotoxicity, hits mostly inhibitors; 6.6% of 94,000 active; active = well fitted curve in the direction sought with a large enough effect; inconclusive = small, poorly fitted or top-dose-only effect, or another doubt; inactive = no such curve, though single readings can be large; an effect the other way counts as inactive or inconclusive; also: % is scaled to controls: 0 for no effect and ±100 for the full control effect; nearly all actives have a fitted effect of over 60% in size
#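 HEK 293 seeded at 250 cells/well receive compound via pintool. After 48 or 72 hr at 37 degree Celsius, 5% CO2 and 95% humidity, CellTiter-Glo is dispensed and luminescence read following 10 min at room temperature.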
# FLuc inh – inhibitors of firefly (Photinus pyralis) luciferase | P08659 | purified P. pyralis luciferase, luminescence, biochemical | Potency, µM (doses to about 115 µM), hits mostly inhibitors | 2.5% of 76,000 active | AID 1347043; active = well fitted curve in the direction sought with a large enough effect; inconclusive = small, poorly fitted or top-dose-only effect, or another doubt; inactive = no such curve, though single readings can be large; an effect the other way counts as inactive or inconclusive; also: % is scaled to controls: 0 for no effect and ±100 for the full control effect; nearly all actives have a fitted effect of over 65% in size
# Target sequence (P08659 whole entry, looked up): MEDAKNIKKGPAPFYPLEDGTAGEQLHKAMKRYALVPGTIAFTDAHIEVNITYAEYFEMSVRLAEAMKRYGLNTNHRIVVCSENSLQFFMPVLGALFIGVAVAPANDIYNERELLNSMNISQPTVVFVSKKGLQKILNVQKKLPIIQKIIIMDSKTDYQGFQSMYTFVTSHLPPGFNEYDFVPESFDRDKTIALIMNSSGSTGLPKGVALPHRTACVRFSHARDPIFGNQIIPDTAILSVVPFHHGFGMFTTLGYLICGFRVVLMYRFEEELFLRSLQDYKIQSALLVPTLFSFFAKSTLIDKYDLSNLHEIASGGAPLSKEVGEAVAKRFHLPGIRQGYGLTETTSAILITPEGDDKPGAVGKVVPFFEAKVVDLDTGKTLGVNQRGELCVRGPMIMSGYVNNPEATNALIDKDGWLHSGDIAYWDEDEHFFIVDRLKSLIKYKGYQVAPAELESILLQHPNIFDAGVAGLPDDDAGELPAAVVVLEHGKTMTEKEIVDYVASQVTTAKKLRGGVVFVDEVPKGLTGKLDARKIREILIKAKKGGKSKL
#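 Luminescence read by CCD imager after adding enzyme (10nM final) to wells holding compound, titrated in qHTS. Substrates 10uM each D-luciferin and ATP; buffer 50mM Tris acetate pH 7.5, 10mM Mg acetate, Tween-20, BSA.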
# NPR1 antag – human Npr1 receptor antagonism; 1.6% of 76,000 active; HEK293 hNpr1 GloSensor cGMP, ANP-stimulated luminescence; Potency, µM (top dose mostly 46.3 µM), inactives show at the highest dose activity change, negative = inhibition, usual class: inhibitors; P16066; also: % is scaled to controls: 0 for no effect and ±100 for the full control effect; nearly all actives have a fitted effect of over 60% in size
#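 Compound pre-incubated 30 min at room temperature on GloSensor-loaded HEK293 cells stably carrying hNpr1 and the pGS-40F cGMP biosensor. Stimulation uses hNppA at 0.1 nM final; luminescence is taken at baseline and 20 min post-agonist.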
# NIH3T3 tox – kills NIH 3T3 cells; Potency, µM (titrated, usually from 96.7 µM), without a hit: top-dose activity change, negative = cytotoxicity, hits mostly inhibitors; AID 1345082; NIH 3T3 viability, CellTiter-Glo ATP luminescence, 48-72 h; 4.3% of 94,000 active; active = well fitted curve in the direction sought with a large enough effect; inconclusive = small, poorly fitted or top-dose-only effect, or another doubt; inactive = no such curve, though single readings can be large; an effect the other way counts as inactive or inconclusive; also: % is scaled to controls: 0 for no effect and ±100 for the full control effect; nearly all actives have a fitted effect of over 55% in size
#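 Cytotoxicity was measured by CellTiter-Glo ATP luminescence after 48 or 72 h compound exposure at 37 °C. Mouse NIH 3T3 fibroblasts were seeded at 400 cells/well and dosed by 23 nL pin transfer.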
# NPR1 antag cnf – confirmation of human Npr1 natriuretic peptide receptor antagonists; shares compounds with NPR1 antag; HEK293 hNpr1 cGMP GloSensor luminescence, ANP-stimulated; Potency, µM (titrated, usually from 57.6 µM), inactives show at the top dose activity change, negative = inhibition, hits mostly inhibitors; 76% of 1,400 active; AID 1347044; also: nearly all actives have a fitted effect of over 70% in size
# Npr2 selectivity – selectivity test of Npr1 antagonists against human Npr2 | shares compounds with NPR1 antag | HEK293 hNpr2 GloSensor cGMP luminescence, CNP-stimulated | Potency, µM (doses to about 57.6 µM), for the others: at the top dose activity change, negative = inhibition, hits mostly inhibitors | 67% of 1,400 active | AID 1347046; also: nearly all actives have a fitted effect of over 70% in size
# FLuc inh counter – inhibits firefly luciferase, false Npr1 antagonist flag; purified FLuc enzyme, luminescence, Km substrate; AID 1347047; 0.7% of 1,400 active; Potency, µM (doses to about 57.6 µM), inactives show top-dose activity change, negative = inhibition, actives largely listed as inhibitors; shares compounds with NPR1 antag; active = well fitted curve in the direction sought with a large enough effect; inconclusive = small, poorly fitted or top-dose-only effect, or another doubt; inactive = no such curve, though single readings can be large; an effect the other way counts as inactive or inconclusive; also: 0% is about no effect
# GloSensor cGMP – reduces cGMP signal in GloSensor control cells; shares compounds with NPR1 antag; HEK293 GloSensor cGMP, SNP-stimulated, luminescence; Potency, µM (top dose mostly 57.6 µM), without a hit: at the highest dose activity change, negative = inhibition, most hits filed as inhibitors; 69% of 1,400 active; AID 1347051; also: % is scaled to controls: 0 for no effect and ±100 for the full control effect; nearly all actives have a fitted effect of over 70% in size
# Numbers without * were called inactive; i = inactive; ? = inconclusive; / = no result given; [ ] = another dose, or the depositor's remark. Unless noted, calls follow the shape of the full dose curve. Potency is read from the fitted curve at half-maximal effect.
SMILES,HEK293 tox,FLuc inh,NPR1 antag,NIH3T3 tox,NPR1 antag cnf,Npr2 selectivity,FLuc inh counter,GloSensor cGMP
Cc1cc(C(=O)N2[C@H]3CC[C@@H]2c2cnc(-c4ccc(F)cc4)nc2C3)n[nH]1,?,i,12.6µM*,?,24.3µM*,24.3µM*,-1.7%,24.3µM*
Cc1nc(-c2ccccc2)cc([C@H]2CN3CC[C@H]2C[C@@H]3CNC(=O)NC(C)C)n1,?,i,-6.6%[70.6 µM],?,/,/,/,/
CCC1(N2CCN(C(=O)COc3cccc(Cl)c3)CC2)CCN(C(=O)NC)C1 (centres undefined),-28.4%,i,-17.6%,-37.3%,/,/,/,/
CCC(CC)c1cc([C@H]2CN3CC[C@H]2C[C@@H]3CNC(=O)C(C)(C)C)nc(-c2ccncc2)n1,?,i,-2.5%,?,/,/,/,/
COc1ccccc1N1CCN(C[C@H]2CN3CC[C@H]2C[C@@H]3CNC(=O)Nc2cccc(SC)c2)CC1,?,i,-0.5%,?,/,/,/,/
Cn1nc(C2CCCC2)cc1[C@H]1CN2CC[C@H]1C[C@@H]2CNC(=O)c1ccc2c(c1)OCO2,?,i,-0.4%,?,/,/,/,/
CCC(CC)c1cc([C@H]2CN3CC[C@H]2C[C@@H]3CNS(C)(=O)=O)nc(-c2ccncc2)n1,-10.3%,i,1.6%,-14.8%,/,/,/,/
O=C(C1CCC1)N1[C@H]2CC[C@@H]1c1cnc(-c3ccc(F)cc3)nc1C2,?,i,17.8µM*,-43.1%,19.3µM*,19.3µM*,1.4%,15.3µM*
Cn1cccc1C(=O)N1[C@H]2CC[C@@H]1c1cnc(-c3ccc(F)cc3)nc1C2,15.8µM*,i,10µM*,?,12.2µM*,15.3µM*,1.6%,13.7µM*
O=C1NCc2ccccc2CC12CCCN(Cc1cccnc1)C2 (centres undefined),-2.5%,/,/,4.3%,/,/,/,/
Cc1cccc(OCC(=O)N2[C@H]3CC[C@@H]2c2cnc(-c4ccc(F)cc4)nc2C3)c1,?,i,?,?,?,?,3.9%,?
